Inconclusive results are not listed. Entries that show only a call come without a potency. The source made the active and inactive calls. Calls follow the shape of the dose curve; as a rule, active = well fitted inhibition curve with a large enough effect; inconclusive = small, poorly fitted or top-dose-only effect; inactive = flat fitted curve, though single readings scatter.
target: Glutathione peroxidase 1 (Homo sapiens) (UniProt P07203); assay: Primary qHTS Assay for Inhibitors of Recombinant Selenoprotein Glutathione Peroxidase 1 (GPX1) (AID 1845191); settings: recombinant GPX1, GR-coupled NADPH fluorescence, 15 min; series mostly up to 48.8 µM; also: nearly all actives have a fitted effect of over 65% in size
Sequence (P07203 whole entry, looked up): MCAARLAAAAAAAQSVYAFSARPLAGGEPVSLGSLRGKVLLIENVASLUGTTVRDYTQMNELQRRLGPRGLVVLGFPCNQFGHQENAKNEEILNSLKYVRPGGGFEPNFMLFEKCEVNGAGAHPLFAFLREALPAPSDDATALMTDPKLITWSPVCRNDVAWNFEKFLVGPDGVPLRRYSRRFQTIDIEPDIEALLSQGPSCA
Summary of the method: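 10 nM GPX1 + cpd, 30 min RT; start w/ 1 mM GSH, 0.5 mM cumene hydroperoxide, 0.5 mM NADPH, 100 nM GR, 0.01% BSA; buffer 50 mM Tris-HCl pH 7.5, 2 mM EDTA, 150 mM NaCl; Fl 340/450, 0 & 15 min.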

Structure (SMILES) | Potency
CN1[C@@H](CC(=O)c2ccccc2)CCC[C@H]1C[C@H](O)c1ccccc1 | inactive
NC(=O)C(c1ccccc1)(c1ccccc1)[C@@H]1CCN(CCc2ccc3c(c2)CCO3)C1 | inactive
COc1cccc(OC)c1OCCNCC1COc2ccccc2O1 (configuration not stated) | inactive
CCCCCC[C@@H](O)C/C=C\CCCCCCCC(=O)O | inactive
COc1ccc(C(=O)/C(Cc2cc(OC)c(OC)c(OC)c2)=C(\C(=O)O)c2ccc3c(c2)OCO3)cc1 | inactive
O=C(c1cc(O)c(O)c([N+](=O)[O-])c1)c1ccccc1F | inactive
CN(C)c1nc(N)c(C(=O)N=C(N)N)nc1Cl | inactive
CC1(C)CCC=[N+]1[O-] | inactive
CN=c1nc(-c2ccccc2)n(-c2ccccc2)s1 | inactive
CC1(C)S[C@@H]2[C@H](NC(=O)[C@H](N)c3ccccc3)C(=O)N2[C@H]1C(=O)O | inactive
CN[C@H](CC(C)C)C(=O)N[C@H]1C(=O)N[C@@H](CC(N)=O)C(=O)N[C@H]2C(=O)N[C@H]3C(=O)N[C@H](C(=O)N[C@H](C(=O)O)c4cc(O)cc(O)c4-c4cc3ccc4O)[C@H](O)c3ccc(c(Cl)c3)Oc3cc2cc(c3O[C@@H]2O[C@H](CO)[C@@H](O)[C@H](O)[C@H]2O[C@H]2C[C@](C)(N)[C@H](O)[C@H](C)O2)Oc2ccc(cc2Cl)[C@H]1O | inactive
CC1OC1P(=O)(O)O (configuration not stated) | inactive
CCCC(=O)OC[C@@H](OC(=O)CCC)[C@@H](OC(=O)CCC)[C@H](Cn1c2nc(=O)[nH]c(=O)c-2nc2cc(C)c(C)cc21)OC(=O)CCC | inactive
O=C(O)CC1CCCc2ccccc2C1O (configuration not stated) | inactive
CC(N)C(=O)OC(C)(C)Cc1ccc(Cl)cc1 (configuration not stated) | inactive
Nc1nc2ccc(Cl)cc2n2c(-c3ccccc3)nnc12 | inactive
O=C(NOCC1CC1)c1cc(Br)c(F)c(F)c1Nc1ccc(I)cc1Cl | inactive
COc1cc2c(CCNC(C)=O)c[nH]c2cc1Cl | inactive
O=C(CCSCc1ccco1)NNC(=O)N1Cc2ccccc2Oc2ccc(Cl)cc21 | inactive

Structure (SMILES) | Potency
O=C1NCc2c1c1c3ccccc3[nH]c1c1[nH]c3ccccc3c21 | inactive
COc1ccc(-c2cc(=O)c3c(O)c(OC)c(OC)cc3o2)cc1O | inactive
CC(=O)/C=C1\C(=O)N(C)c2ccccc21 | inactive
CCCCCCCCCCCC(=O)[O][Sn]([CH2]CCC)([CH2]CCC)[O]C(=O)CCCCCCCCCCC | inactive
NC(CCCP(=O)(O)O)C(=O)O (configuration not stated) | inactive
COc1ccc(Br)cc1S(=O)(=O)NC(=O)/C=C/c1ccccc1Cc1ccc2ccccc2c1 | inactive
O=C1CN(/N=C/c2ccc([N+](=O)[O-])o2)C(=O)N1 | inactive
COc1ccccc1CN[C@@H]1CCCN[C@@H]1c1ccccc1 | inactive
C#C[C@]1(O)CC[C@H]2[C@@H]3CCc4cc(O)ccc4[C@H]3CC[C@@]21C | inactive
O=C(O)/C=C\C(=O)O | inactive
COc1cc(/C=C/C(=O)CC(=O)/C=C/c2ccc(O)c(OC)c2)ccc1O | inactive
CC[C@@H](C)[C@H]1O[C@]2(CC[C@@H]1C)C[C@@H]1C[C@@H](C/C=C(\C)[C@@H](O[C@H]3C[C@H](OC)[C@@H](O[C@H]4C[C@H](OC)[C@@H](O)[C@H](C)O4)[C@H](C)O3)[C@@H](C)/C=C/C=C3\CO[C@@H]4[C@H](O)C(C)=C[C@@H](C(=O)O1)[C@]34O)O2 | inactive
OC[C@H]1O[C@@H](n2cnc3c(NC4CCCCC4)ncnc32)[C@H](O)[C@@H]1O | inactive
CNC(=O)[C@H]1O[C@@H](n2cnc3c(NCc4ccc(N)cc4)ncnc32)[C@H](O)[C@@H]1O | inactive
Cc1c(Nc2ncccc2C(=O)O)cccc1C(F)(F)F | inactive
N=c1ccn2c(n1)O[C@H]1[C@H](O)[C@@H](CO)O[C@H]12 | inactive
Cn1c(=O)c(-c2c(Cl)cccc2Cl)cc2cnc(Nc3ccc(N4CCOCC4)cc3)nc21 | inactive
S=c1[nH]c(-c2ccccc2)cn1-c1ccccc1 | inactive

— PubChem BioAssay (NCATS)
